Only some compounds are listed: those with a hit (about 3.4% of all), similar ones and a draw of the others.
FBW7 activator = human FBW7 E3 ligase activation, primary screen; hit rate 0.13% among 650,000; AlphaScreen FBW7–phospho-cyclin E peptide binding, activator screen; normalized activity (activation), % at 26.1 µM; Q969H0; in the data active = normalized activity above about 1.9%;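 note: purified mutant Fbw7 with reduced substrate affinity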
GPR151 ag = activators of human GPR151; Q8TDV0; PathHunter beta-arrestin GPR151 cells, luminescence; activation, % at 11.2 µM; hit rate 1% among 650,000; AID 1508602; in the data active = activation above about 4.9%;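 note: 0% = median of compound wells and 100% = cells with positive control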
MITF primary = inhibitors of human MITF; O75030; AlphaScreen MITF homodimerization, bead proximity signal; inhibition, % at 2.6 µM; hit rate 0.91% among 650,000; AID 1259374; in the data active = inhibition above about 50%;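 note: 0% = vehicle wells with protein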
Target sequence (O75030 whole entry, looked up): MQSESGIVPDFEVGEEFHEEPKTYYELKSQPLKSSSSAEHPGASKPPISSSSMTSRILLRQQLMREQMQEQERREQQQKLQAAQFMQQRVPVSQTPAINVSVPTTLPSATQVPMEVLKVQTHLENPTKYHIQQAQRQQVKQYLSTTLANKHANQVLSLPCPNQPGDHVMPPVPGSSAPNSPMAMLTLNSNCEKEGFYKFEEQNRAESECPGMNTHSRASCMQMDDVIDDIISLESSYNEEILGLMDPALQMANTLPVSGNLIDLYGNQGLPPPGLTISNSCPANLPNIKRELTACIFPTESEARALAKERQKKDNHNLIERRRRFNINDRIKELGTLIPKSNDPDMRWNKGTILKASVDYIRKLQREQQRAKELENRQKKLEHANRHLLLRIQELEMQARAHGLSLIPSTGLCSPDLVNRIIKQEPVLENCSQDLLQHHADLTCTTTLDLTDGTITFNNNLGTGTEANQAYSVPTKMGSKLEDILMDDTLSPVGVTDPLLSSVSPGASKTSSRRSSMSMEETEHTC
TEAD-YAP block = TEAD-YAP interaction inhibition; HEK-TIYL cells, TEAD-Gal4/YAP UAS-luciferase luminescence; inhibition, % at 9.12 µM; hit rate 1.4% among 640,000; AID 1259422; in the data active = inhibition above about 32%;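 note: 0% = median of test compound wells and 100% = reference inhibitor wells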
GPR151 confirm = human GPR151 activation, confirmation screen | shares compounds with GPR151 ag | GPR151 PathHunter beta-arrestin cells, luminescence, 90 min; % of EA-reagent control over plate median | activation, % at 11.2 µM | 6,700 tested, under 10 active | AID 1508609;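 active = mean percent activation across replicates above the confirmation screen cutoff of 4.91%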
GPR119 ag = activates human GPR119 in a GPR151 counter-screen; shares compounds with GPR151 ag; GPR119 PathHunter beta-arrestin cells, luminescence, 90 min; 0 = compound-well median, 100 = enzyme-acceptor control; activation, % at 11.2 µM; hit rate 0.3% among 6,700;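 active = mean percent activation in the counterscreen above 29.09%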;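 note: counterscreen on off-target GPR119 to flag nonselective hits from the GPR151 activator screen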
* hit, by the source's call.

O=C(NCCO)C(=O)NCC(c1cccs1)S(=O)(=O)c1ccccc1 (centres undefined) was read as FBW7 activator 0, GPR151 ag 4.9*, MITF primary 2, TEAD-YAP block -1, GPR151 confirm 0 and GPR119 ag -12.
For O=C(NCCCN1CCN(c2ccc(Cl)cc2)CC1)Nc1ccccc1 the results were FBW7 activator 0, GPR151 ag 6.6*, MITF primary 4, TEAD-YAP block -7, GPR151 confirm 0 and GPR119 ag 8.
For O=C(Nc1nc(-c2ccc(I)cc2)cs1)c1ccc(Cl)s1 the results were FBW7 activator 0, GPR151 ag 5.5*, MITF primary 0, TEAD-YAP block 0, GPR151 confirm 2 and GPR119 ag 19.
O=C(O)COc1ccc(N2C(=O)c3ccc(-c4nc5ccccc5c(=O)o4)cc3C2=O)cc1 was read as FBW7 activator 0, GPR151 ag 7.2*, MITF primary -2, TEAD-YAP block 0, GPR151 confirm 0 and GPR119 ag -3.
Screening O=C(Nc1cccc(N2CCNC2=O)c1)C1CC12CCN(Cc1ccsc1)CC2 (centres undefined) returned FBW7 activator 0, GPR151 ag -1, MITF primary -16 and TEAD-YAP block 4.
COc1ccccc1C1N=C(c2ccccc2)C(C)(C)N1O (centres undefined) was read as FBW7 activator 0, GPR151 ag 0, MITF primary -8 and TEAD-YAP block -14.
Screening COc1cc(C2Nc3ccccc3NC3=C2C(=O)CC(c2ccccc2Cl)C3)cc(OC)c1OC (centres undefined) returned FBW7 activator 0, GPR151 ag 5.6*, MITF primary 16, TEAD-YAP block -1, GPR151 confirm 0 and GPR119 ag -3.
COc1ccc(C(=O)NC2CC2)cc1OC1CCN(C2CCC2)CC1 was read as FBW7 activator 0, GPR151 ag 7.0*, MITF primary 7, TEAD-YAP block -15, GPR151 confirm 0 and GPR119 ag 1.
Screening CCc1ccccc1-n1c(C)c(C)n2c3c(=O)n(CC)c(=O)n(C)c3nc12 returned FBW7 activator 0, GPR151 ag 5.1*, MITF primary 4, TEAD-YAP block 8, GPR151 confirm 1 and GPR119 ag 3.
For Cc1cc(C)c2c3c(sc2n1)C(=O)N(c1ccc(F)cc1)CC(=O)N3 the results were FBW7 activator 0, GPR151 ag 5.6*, MITF primary 4, TEAD-YAP block 2, GPR151 confirm 0 and GPR119 ag -1.
CC(=O)Nc1ccc(S(=O)(=O)NCCNC(=O)c2ccccc2F)cc1 was read as FBW7 activator 0, GPR151 ag 6.3*, MITF primary 4, TEAD-YAP block -9, GPR151 confirm -2 and GPR119 ag -13.
Screening COc1ccc(NC(=O)CSc2nc3cccnc3n2-c2ccccc2OC)cc1 returned FBW7 activator 0, GPR151 ag 0, MITF primary 16 and TEAD-YAP block 1.
`COC(=O)c1c(NC(=O)c2ccc([N+](=O)[O-])cc2)sc(C(=O)N2CCOCC2)c1C` gave FBW7 activator 0, GPR151 ag 5.5*, MITF primary 13, TEAD-YAP block -1, GPR151 confirm 1 and GPR119 ag 4.
For Cc1cccc(NC(=O)c2ccc3c(c2)OCCO3)n1 the results were FBW7 activator 0, GPR151 ag -9, MITF primary -11 and TEAD-YAP block -19.
CC1(C)CC(=O)C2=C(C1)OC1=C(C(=O)CC(C)(C)C1)C2c1cc(Cl)cc(Cl)c1OCc1ccc(Cl)cc1Cl was read as FBW7 activator 0, GPR151 ag 5.5*, MITF primary -9, TEAD-YAP block 8, GPR151 confirm 0 and GPR119 ag 11.
For O=C(c1ccccc1Cl)n1cccn1 the results were FBW7 activator 0, GPR151 ag 1, MITF primary 4 and TEAD-YAP block 6.
`Cc1cc(CSc2ccccc2)ccc1NS(C)(=O)=O` gave FBW7 activator 0, GPR151 ag 5.3*, MITF primary 4, TEAD-YAP block -26, GPR151 confirm 0 and GPR119 ag -4.
Screening Cc1cc(NS(=O)(=O)c2ccc(NC(=O)CCCOc3ccccc3)cc2)no1 returned FBW7 activator 0, GPR151 ag 0, MITF primary 7 and TEAD-YAP block 2.
For NC(=O)c1cc2c(ccc3ccccc32)oc1=Nc1ccccc1 the results were FBW7 activator 0, GPR151 ag 5.2*, MITF primary 3, TEAD-YAP block -8, GPR151 confirm -1 and GPR119 ag -8.
For CCNS(=O)(=O)c1ccc(NC(=O)c2ccc([N+](=O)[O-])cc2)cc1 the results were FBW7 activator 0, GPR151 ag 5.1*, MITF primary 24, TEAD-YAP block 1, GPR151 confirm 0 and GPR119 ag 2.
For Cc1cccn2c(CNC3CCOC(C)(C)C3)c(C(=O)N3CCOCC3)nc12 (centres undefined) the results were FBW7 activator 0, GPR151 ag 4.9*, MITF primary 0, TEAD-YAP block -8, GPR151 confirm 0 and GPR119 ag -4.
For CS(=O)(=O)C1=NN2C(=N)/C(=C\c3ccc(Br)cc3)C(=O)N=C2S1 the results were FBW7 activator 0, GPR151 ag -2, MITF primary 2 and TEAD-YAP block -17.
COc1cccc(CNC(=O)Cc2c(C(=O)O)[nH]c3ccc(Cl)cc23)c1 was read as FBW7 activator 0, GPR151 ag 1, MITF primary 4 and TEAD-YAP block -15.
Screening CC(=O)c1cccc(-c2nc(C)cc(Nc3ccc(N4CCOCC4)cc3)n2)c1 returned FBW7 activator 0, GPR151 ag 0, MITF primary 9 and TEAD-YAP block -4.
`CCOc1ccc(C(=O)CN2CCN(C3c4ccccc4-c4ccccc43)CC2)cc1` gave FBW7 activator 0, GPR151 ag -3, MITF primary -5 and TEAD-YAP block -8.
Screening CCc1cc2c(SCC(=O)Nc3sccc3C(N)=O)ncnc2s1 returned FBW7 activator 0, GPR151 ag 7.0*, MITF primary -1, TEAD-YAP block 1, GPR151 confirm 0 and GPR119 ag -8.
Screening NC(=O)C(=O)NCc1ccc(Cl)cc1 returned FBW7 activator 1, GPR151 ag 5.9*, MITF primary 2, TEAD-YAP block -1, GPR151 confirm 0 and GPR119 ag -2.
For CN(Cc1ccccc1)C(=O)Cn1ncc2ccsc2c1=O the results were FBW7 activator 0, GPR151 ag 5.6*, MITF primary -7, TEAD-YAP block -30, GPR151 confirm -1 and GPR119 ag -22.
For CCNC(=S)NNC(=O)c1ccc(NC(=O)CC#N)cc1 the results were FBW7 activator 0, GPR151 ag -1, MITF primary -6 and TEAD-YAP block -1.
Screening CCOC(=O)c1cnc2c(ccc3ccccc32)c1NCc1ccco1 returned FBW7 activator 1, GPR151 ag 5.8*, MITF primary -1, TEAD-YAP block -6, GPR151 confirm 1 and GPR119 ag 6.

Screening results from PubChem BioAssay.
